Test results as given in US20210230599, “STEM-LOOP COMPOSITIONS AND METHODS FOR INHIBITING INTERLEUKIN-8” (VITRISA THERAPEUTICS, INC., published 2021).

The sequences below were run against Interleukin-8 (IL8, CXCL8), C-terminal His-tagged (Homo sapiens, UniProt P10145 SEQ:1-72) (assay: competition; competition TR-FRET; G18A). Conditions: tags: C-terminal 6xHis (Sino Biological); ssRNA; 2'-F G, 2'-OMe A/C/U, 5' C6NH2, 3' idT.
Protocol: To better understand the sequence requirements and to confirm the stem structures of members of the Aptamer 3 family as determined from sequence covariation analysis from both the primary and secondary (degenerate) selections, a series of variants which included mutations and deletions to the predicted stems were synthesized and screened (Table 24). Activity of each of these variants were tested using a time resolved competition TR-FRET assay in which the labeled parent Aptamer 3 was competed with increasing concentrations of unlabeled variants for binding to IL8 (FIG. 14). Briefly, 2-fold dilutions of thermally equilibrated aptamers were made in TR-FRET Buffer (50 mM MOPS, pH 7.4, 125 mM NaCl, 5 mM KCl, 50 μM CHAPS, 0.1 mg/mL BSA, 1 mM CaCl₂, and 1 mM MgCl₂). 5 μL of aptamer or control solution was added to 5 μl mix of 10 nM C-terminal His-tagged-IL8, 60 nM ALEXA FLUOR® 647-labeled Aptamer, and 5 nM anti-His-Eu (Perkin Elmer) in a black wall low volume 384 well plate (Greiner). For control, 5 μl of 1000-fold excess of unlabeled parent aptamer or 5 μl TR-FRET buffer alone was added to the mix of ALEXA FLUOR® 647-labeled aptamer, His-IL8, and anti-His-Eu. The plate was covered with a plate seal and subsequently incubated in the dark for 1 hour at room temperature. The plate was read on a Biotek CYTATION™ 5 plate reader. […]
UGAUGACGGUAGAUUACAGGUAGAGUGACCGCAUCU showed a binding signal of about 5 fold worse than Aptamer 3.
